High-throughput results: PubChem BioAssay, National Center for Advancing Translational Sciences (NCATS)
Sampled rows, rich in hits. Any-hit rate of the full collection: about 21%.
NS1 inh: influenza NS1 inhibition; Potency, µM (series often up to 46.1 µM); AID 2326; 270,000 tested, 0.4% active; calls by dose curve; further: actives are rising curves; nearly all actives have a fitted effect of over 50% in size
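A cell-based growth assay was used: compounds that relieve NS1-induced slow growth of budding yeast raise OD600. Assay medium was yeast nitrogen base with ammonium sulphate and -URA supplement, pH 6.0, with 2% galactose.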
Cycloheximide cs: counter-screen for Shiga toxin inhibitors: cycloheximide protein synthesis inhibition | cell reporter, cycloheximide protein synthesis inhibition counterscreen | max response, % | 300,000 tested, 12% active | AID 2314; in the data active means max response mostly above about 13%, no sharp cut-off; inactive means mostly below about 14%; further: read at 38.3 µM for the half of the compounds with a filed dose
Pf growth 48h: P. falciparum growth inhibition at 48 hours (one generation); AID 504832; P. falciparum luciferase growth in erythrocytes, 48 h; 310,000 tested, 5.9% active; Potency, µM (doses to about 28.7 µM), hits mostly inhibitors
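A one-generation exposure of luciferase-tagged malaria parasites in RPMI 1640/Albumax erythrocyte culture, 37 C and 5% CO2. Inhibition is inferred from decreased luminescence after adding detection reagent.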
Pf growth 96h: P. falciparum growth inhibition at 96 hours; P. falciparum luciferase reporter growth, 96 h; Potency, µM (titrated, usually from 28.7 µM), usual class: inhibitors; 320,000 tested, 6.9% active; AID 504834
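P. falciparum expressing integrated firefly luciferase grown in erythrocytes (2% hematocrit, 0.05% parasitemia final) with compounds for 96 hours at 37 C, 5% CO2. Growth inhibition read as loss of luminescence after adding luciferase detection reagent.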
SARS PLP yeast: blocks SARS-CoV papain-like protease in a yeast assay; S. cerevisiae expressing SARS-CoV PLpro, growth rescue; Potency, µM (titrated, usually from 32.9 µM), most hits filed as activators; 330,000 tested, 0.19% active; AID 485353; calls by dose curve; further: nearly all actives have a fitted effect of over 55% in size
Shiga inhibitor: inhibitors of Shiga toxin in Vero cells. Vero cells, Shiga toxin protein synthesis inhibition reporter. inhibition, % at 38.7 µM. 290,000 tested, 9.2% active; in the data active means inhibition mostly above about 28%, no sharp cut-off; inactive means mostly below about 43%
Each line names hits and unclear results; the compound was inactive in the other large screens. Unless noted, the call rests on the fitted dose curve; in most records, active means well fitted inhibition curve with a large enough effect; inconclusive means small, poorly fitted or top-dose-only effect, or another doubt; inactive means no such curve, though single readings can be large or run the other way.

CN(C)CCNC(=O)/C=C/c1cn(-c2ccccc2)nc1-c1cc2ccccc2oc1=O	Pf growth 96h 8.28µM (no result: NS1 inh)
Cc1cc(CN(C)C(=O)CC2C(=O)NCCN2Cc2ccc(-c3ccccc3)cc2)on1 (stereo not drawn)	Pf growth 96h 10µM
COc1ccc(NC(=O)CSc2nc(NS(=O)(=O)c3ccccc3)cc(=O)[nH]2)cc1	Pf growth 48h inconclusive
CC1(CCc2ccc3c(c2)OCO3)NCCc2c1[nH]c1ccccc21 (stereo not drawn)	Pf growth 48h 10.4µM, Pf growth 96h inconclusive
N#CC1=C2SC=C(c3ccc(Br)cc3)N2CCCC1=O	Cycloheximide cs 44, Shiga inhibitor 118 (no result: NS1 inh)
Fc1ccc(C(CCCn2nnc(-c3cccnc3)n2)c2ccc(F)cc2)cc1	Pf growth 48h 14.7µM
COc1ccc2nc(Nc3sc4c(c3C(N)=O)CCCC4)sc2c1	Cycloheximide cs 41.7, Pf growth 96h inconclusive, Shiga inhibitor 58.7
C=CCc1cccc(C=Nc2cc(Br)ccc2O)c1O	Pf growth 48h inconclusive, Pf growth 96h 12µM
CCCc1cc(C(=O)Nc2cc(C)nn2-c2ccccc2)no1	none (no result: Pf growth 48h)
Cc1cccc(OCC(=O)O/N=C(\N)c2ccccn2)c1C	Cycloheximide cs 28, Shiga inhibitor 65
CC(=O)Nc1cccc(C(=O)N(CCc2ccccc2)Cc2ccccc2)c1	Cycloheximide cs 28.5, Pf growth 96h inconclusive
COc1ccc(-c2[nH]ncc2CN2CCC(OCc3ccccn3)CC2)c(F)c1	none
CC(=O)NC(CCS(C)(=O)=O)C(=O)Nc1ccc2c(c1)OCCO2 (stereo not drawn)	Pf growth 96h inconclusive, Shiga inhibitor 42
C=CCOc1ccc(C(c2c(C(=O)O)[nH]c3ccccc23)c2c(C(=O)O)[nH]c3ccccc23)cc1	NS1 inh inconclusive
Cc1cc(C)nc(SCCC(=O)Nc2ccccc2Cl)n1	none
O=C(Nc1ccccc1)Nc1ccc(Oc2ncnc3cc(Cl)ccc23)nc1	none
COc1ccc(N2CCN(C(CNC(=O)C(=O)NCC(OC)OC)c3ccco3)CC2)cc1 (stereo not drawn)	none
O=C(Nc1ccccc1F)C1CCN(C(=O)NCc2ccccc2)CC1	none
CCS(=O)(=O)c1ccc(C(=O)NC2CC2)c(Cl)c1Cl	none
CCCCN(C)C(=O)C1CCN(c2ccc(S(=O)(=O)N3CCOCC3)cc2[N+](=O)[O-])CC1	Pf growth 48h inconclusive, Pf growth 96h 9.3µM (no result: NS1 inh, Cycloheximide cs, Shiga inhibitor)
CC[C@@H]1OC(=O)[C@H](C)[C@H](O[C@@H]2C[C@](C)(OC)[C@H](O)[C@H](C)O2)[C@H](C)[C@H](O[C@@H]2O[C@@H](C)C[C@@H](N(C)C)[C@@H]2O)[C@](C)(O)C[C@H](C)C(=NOCOCCOC)[C@H](C)[C@H](O)[C@]1(C)O	Pf growth 96h 1.61µM (no result: NS1 inh, Cycloheximide cs, SARS PLP yeast, Shiga inhibitor)
COC(=O)c1sccc1NC(=O)Nc1ccc(OC)cc1	Cycloheximide cs 35, Shiga inhibitor 108
O=C1C(Cc2ccccc2O)NC(=S)N1c1ccccc1 (stereo not drawn)	none
CCCc1cc(C(=O)Nc2ccn(Cc3ccc(C)cc3)n2)no1	Pf growth 48h inconclusive
COc1ccc(NC(=O)c2cccc(F)c2)cc1Cl	Cycloheximide cs 20, Shiga inhibitor 57 (no result: Pf growth 48h)
COc1ccc(C2CC(c3cccs3)=NN2C(=O)COC(=O)c2cncc(Br)c2)cc1OC (stereo not drawn)	Pf growth 48h inconclusive, Pf growth 96h inconclusive
CC1(C)CC(=O)C(CO)=C(c2cccc3ccccc23)C1=O	none (no result: NS1 inh, Cycloheximide cs, Shiga inhibitor)
COc1ccc(S(=O)(=O)NCc2ccc(C(=O)N3CCc4ccccc4C3)cc2)cc1	Pf growth 48h inconclusive, Pf growth 96h 6.6µM
O=C(NCc1ccccc1)NC(O)C(Cl)(Cl)Cl (stereo not drawn)	none
O=C(NCCCl)Nc1ccc(Cl)c([N+](=O)[O-])c1	Pf growth 96h inconclusive
Nc1ccc2nc(SCc3ccccc3F)sc2c1	Cycloheximide cs 70.8, Shiga inhibitor 87.3
O=C(COC(=O)c1ncc(Cl)c(Cl)c1Cl)NC(=O)c1ccccc1	none (no result: NS1 inh, Cycloheximide cs, Shiga inhibitor)
Cc1ccc(C(NC(=O)N2CCCC2)C(Cl)Cl)cc1F (stereo not drawn)	Pf growth 48h inconclusive, Pf growth 96h inconclusive (no result: NS1 inh)
COc1ccccc1Cn1nc(C(=O)O)c2ccccc2c1=O	Cycloheximide cs 20, Shiga inhibitor 43
COc1ccccc1OCC(=O)O	none
CCOC(=O)C1(CC2CC2)CCN(Cc2ccc(C(=O)OC)cc2)CC1	Pf growth 48h 9.28µM
Cc1cc(C)cc(Oc2nc(-c3ccccc3)cc(C)c2S(C)(=O)=O)c1	NS1 inh inconclusive, Pf growth 96h inconclusive (no result: Pf growth 48h)
COc1ccc(/C=C2\SC(N3CCc4ccccc4C3)=NC2=O)cc1	Pf growth 48h inconclusive, Pf growth 96h inconclusive
Cc1ccc(/C=C2/NC(=O)N(Cc3ccccc3)C2=O)s1	NS1 inh 3.98µM, Cycloheximide cs 54.7, Pf growth 48h 10.4µM, Pf growth 96h inconclusive
CCOc1ccc(NC(=O)c2ccc3c(c2)N(Cc2ccc(F)cc2)C(=O)CS3=O)cc1 (stereo not drawn)	NS1 inh inconclusive, Pf growth 48h 10µM, Pf growth 96h inconclusive
Cc1ccc2nc(NC(=O)CSc3nc(=O)n(CCN(C)C)c4c3CCCC4)sc2c1	Pf growth 48h inconclusive, Pf growth 96h inconclusive (no result: NS1 inh, Cycloheximide cs, Shiga inhibitor)
CCOc1ccccc1/C=C/C(=O)N1CCN(C(=O)c2ccco2)CC1	none (no result: NS1 inh, Cycloheximide cs, Pf growth 48h, Pf growth 96h, Shiga inhibitor)
Cc1c(C(=O)N2CCN(C3CCS(=O)(=O)C3)CC2)oc2c(F)cccc12 (stereo not drawn)	Pf growth 96h inconclusive (no result: NS1 inh, Cycloheximide cs, Shiga inhibitor)
C=C(C)C1CC=C(C)/C(=N/NC(=O)COc2cccc(C)c2)C1 (stereo not drawn)	Pf growth 48h inconclusive, Pf growth 96h inconclusive, Shiga inhibitor 41
Cc1ccc(Cn2c(NCCCn3ccnc3)nc3c2c(=O)n(C)c(=O)n3C)cc1	NS1 inh inconclusive
CN(Cc1nccn1C)C(=O)c1ccc2nc(Cc3ccccc3F)oc2c1	Cycloheximide cs 55, Pf growth 96h inconclusive, Shiga inhibitor 69
CCC(=O)Nc1ccc2oc(-c3cccnc3)nc2c1	Cycloheximide cs 35, Shiga inhibitor 48
CN(C)c1ccc(S(=O)(=O)N2CCCCC2)cc1NC(=O)CCNC(=O)c1ccco1	Pf growth 48h 12µM, Pf growth 96h inconclusive (no result: NS1 inh, Cycloheximide cs, Shiga inhibitor)
COc1ccc(N(CC(=O)Nc2ccc3c(c2)OCO3)S(=O)(=O)c2ccccc2)cc1	Pf growth 48h inconclusive
CCOc1ccc(Br)cc1C1=NN(C(C)=O)C(c2ccc([N+](=O)[O-])s2)O1 (stereo not drawn)	Pf growth 48h 9.3µM, Pf growth 96h inconclusive
Cn1ncc2c1ncn1nc(CCc3ccccc3)nc21	Cycloheximide cs 52, Pf growth 96h inconclusive, Shiga inhibitor 68
COc1cccc(CNc2ccc(N3CCC(C)CC3)cc2)c1OC	Pf growth 48h 1.9µM, Pf growth 96h inconclusive
CC(C)c1ccc(/C=C/C(=O)NC(=S)NN2CCOCC2)cc1	NS1 inh inconclusive, Cycloheximide cs 17.4, Pf growth 96h 11.7µM
COc1ccccc1CN1CCNC(=O)C1CC(=O)NCC1CCOCC1 (stereo not drawn)	Pf growth 96h 9.28µM
CCOc1ccc(CNC(=O)CCC(=O)n2ncc3ccc(Cl)cc32)cc1	Pf growth 96h inconclusive
O=C(NCc1ccco1)C1CCCN(S(=O)(=O)c2cccc3cccnc23)C1 (stereo not drawn)	Pf growth 96h inconclusive (no result: Pf growth 48h)
FC(F)(F)c1cccc(NC(=S)NC(c2ccccc2)c2ccccc2)c1	Pf growth 48h 3.7µM, Pf growth 96h 2.6µM
O=C(OCc1cncs1)c1ccccc1	none
C(=N/N1CCN(c2ccccc2)CC1)/c1ccncc1	Cycloheximide cs 17, Shiga inhibitor 29
